# Experiments:
# [1] = molecular target: Sphingosine kinase 1 (Homo sapiens) (UniProt Q9NYA1); settings: at 1 µM;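 further: mean SPHK1 inhibition value reported from the GSK PKIS kinase panel screen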
# [2] = molecular target: T1, Sphingosine kinase 2 (Homo sapiens) (UniProt Q9NRA0); settings: at 0.1 µM
# T1 sequence (whole entry): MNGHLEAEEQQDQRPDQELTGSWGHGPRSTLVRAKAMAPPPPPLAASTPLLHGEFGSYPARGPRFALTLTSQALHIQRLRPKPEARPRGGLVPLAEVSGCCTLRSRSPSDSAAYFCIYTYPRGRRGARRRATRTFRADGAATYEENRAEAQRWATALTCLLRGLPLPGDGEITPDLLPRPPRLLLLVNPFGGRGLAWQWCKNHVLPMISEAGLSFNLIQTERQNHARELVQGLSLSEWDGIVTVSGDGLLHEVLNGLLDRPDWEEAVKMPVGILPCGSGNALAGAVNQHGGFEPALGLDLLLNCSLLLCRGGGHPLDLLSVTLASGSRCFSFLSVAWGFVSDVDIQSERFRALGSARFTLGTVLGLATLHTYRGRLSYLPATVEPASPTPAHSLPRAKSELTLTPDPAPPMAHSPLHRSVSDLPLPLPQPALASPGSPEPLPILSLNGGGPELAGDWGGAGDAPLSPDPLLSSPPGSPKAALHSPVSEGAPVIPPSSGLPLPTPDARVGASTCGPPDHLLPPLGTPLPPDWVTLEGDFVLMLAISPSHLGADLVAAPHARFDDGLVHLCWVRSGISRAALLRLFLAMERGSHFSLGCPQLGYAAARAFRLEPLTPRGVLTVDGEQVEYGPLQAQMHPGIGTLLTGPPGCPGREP
# [3] = molecular target: T1, Sphingosine kinase 2 (Homo sapiens); settings: at 1 µM
# [4] = molecular target: Casein kinase II subunit alpha (Homo sapiens) (UniProt P68400); settings: at 0.1 µM
# Casein kinase II subunit alpha (Homo sapiens), sequence (P68400 whole entry, looked up): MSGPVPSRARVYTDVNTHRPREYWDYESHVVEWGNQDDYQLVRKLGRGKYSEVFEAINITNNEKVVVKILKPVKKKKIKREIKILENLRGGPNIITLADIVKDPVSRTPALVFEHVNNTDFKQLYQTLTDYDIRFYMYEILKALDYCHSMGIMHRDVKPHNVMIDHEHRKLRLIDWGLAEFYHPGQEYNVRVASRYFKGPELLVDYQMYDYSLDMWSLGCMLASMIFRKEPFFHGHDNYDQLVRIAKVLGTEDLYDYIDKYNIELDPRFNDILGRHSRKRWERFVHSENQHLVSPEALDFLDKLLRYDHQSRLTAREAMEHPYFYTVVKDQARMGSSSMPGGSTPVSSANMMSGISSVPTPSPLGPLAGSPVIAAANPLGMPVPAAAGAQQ
# [5] = molecular target: Casein kinase II subunit alpha (Homo sapiens) (UniProt P68400); settings: at 1 µM
# [6] = molecular target: T2, Inhibitor of nuclear factor kappa-B kinase subunit alpha (Homo sapiens) (UniProt O15111); settings: at 0.1 µM
# T2 sequence (whole entry): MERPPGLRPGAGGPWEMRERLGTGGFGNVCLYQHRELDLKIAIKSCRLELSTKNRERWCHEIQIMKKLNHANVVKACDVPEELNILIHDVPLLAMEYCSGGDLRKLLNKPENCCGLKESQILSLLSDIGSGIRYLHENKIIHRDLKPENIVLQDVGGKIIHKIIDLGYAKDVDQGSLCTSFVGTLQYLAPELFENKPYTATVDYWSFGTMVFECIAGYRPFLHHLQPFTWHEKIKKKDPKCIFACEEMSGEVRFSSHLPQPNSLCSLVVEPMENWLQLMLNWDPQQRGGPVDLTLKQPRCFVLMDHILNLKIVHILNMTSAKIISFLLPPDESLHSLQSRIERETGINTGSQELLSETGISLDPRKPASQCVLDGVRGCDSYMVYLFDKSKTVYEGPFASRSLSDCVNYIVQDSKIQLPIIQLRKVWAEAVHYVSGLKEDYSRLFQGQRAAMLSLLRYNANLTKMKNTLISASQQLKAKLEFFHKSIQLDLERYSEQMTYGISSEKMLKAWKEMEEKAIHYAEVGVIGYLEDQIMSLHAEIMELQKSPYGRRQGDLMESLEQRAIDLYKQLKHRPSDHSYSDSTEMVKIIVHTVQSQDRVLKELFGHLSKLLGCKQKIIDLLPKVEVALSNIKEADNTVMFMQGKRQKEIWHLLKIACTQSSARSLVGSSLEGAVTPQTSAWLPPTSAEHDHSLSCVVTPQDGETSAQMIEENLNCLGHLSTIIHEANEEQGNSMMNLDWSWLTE
# [7] = molecular target: T2, Inhibitor of nuclear factor kappa-B kinase subunit alpha (Homo sapiens); settings: at 1 µM
# [8] = molecular target: T3, Inhibitor of nuclear factor kappa-B kinase subunit beta (Homo sapiens) (UniProt O14920); settings: at 0.1 µM
# T3 sequence (whole entry): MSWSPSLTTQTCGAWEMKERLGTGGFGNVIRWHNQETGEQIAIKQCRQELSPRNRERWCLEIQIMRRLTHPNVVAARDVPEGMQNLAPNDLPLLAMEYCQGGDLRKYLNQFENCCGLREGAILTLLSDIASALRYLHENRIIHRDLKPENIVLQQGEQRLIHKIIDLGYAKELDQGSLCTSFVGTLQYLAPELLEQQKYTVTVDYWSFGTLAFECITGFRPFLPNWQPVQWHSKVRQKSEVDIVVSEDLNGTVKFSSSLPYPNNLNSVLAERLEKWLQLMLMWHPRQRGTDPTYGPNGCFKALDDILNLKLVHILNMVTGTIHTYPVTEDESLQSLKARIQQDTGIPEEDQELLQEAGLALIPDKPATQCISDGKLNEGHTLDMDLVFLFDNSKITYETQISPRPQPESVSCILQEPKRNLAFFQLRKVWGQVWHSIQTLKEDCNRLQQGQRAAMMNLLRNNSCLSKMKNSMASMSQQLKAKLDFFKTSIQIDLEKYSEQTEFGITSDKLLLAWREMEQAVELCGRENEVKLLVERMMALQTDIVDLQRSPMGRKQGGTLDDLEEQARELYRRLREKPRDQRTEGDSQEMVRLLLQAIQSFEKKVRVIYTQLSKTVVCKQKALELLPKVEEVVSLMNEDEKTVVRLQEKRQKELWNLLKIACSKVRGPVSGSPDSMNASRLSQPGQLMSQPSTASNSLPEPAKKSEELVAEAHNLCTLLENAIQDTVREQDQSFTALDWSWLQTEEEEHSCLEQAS
# [9] = molecular target: T3, Inhibitor of nuclear factor kappa-B kinase subunit beta (Homo sapiens); settings: at 1 µM
# [10] = molecular target: T4, Inhibitor of nuclear factor kappa-B kinase subunit epsilon (Homo sapiens) (UniProt Q14164); settings: at 0.1 µM
# T4 sequence (whole entry): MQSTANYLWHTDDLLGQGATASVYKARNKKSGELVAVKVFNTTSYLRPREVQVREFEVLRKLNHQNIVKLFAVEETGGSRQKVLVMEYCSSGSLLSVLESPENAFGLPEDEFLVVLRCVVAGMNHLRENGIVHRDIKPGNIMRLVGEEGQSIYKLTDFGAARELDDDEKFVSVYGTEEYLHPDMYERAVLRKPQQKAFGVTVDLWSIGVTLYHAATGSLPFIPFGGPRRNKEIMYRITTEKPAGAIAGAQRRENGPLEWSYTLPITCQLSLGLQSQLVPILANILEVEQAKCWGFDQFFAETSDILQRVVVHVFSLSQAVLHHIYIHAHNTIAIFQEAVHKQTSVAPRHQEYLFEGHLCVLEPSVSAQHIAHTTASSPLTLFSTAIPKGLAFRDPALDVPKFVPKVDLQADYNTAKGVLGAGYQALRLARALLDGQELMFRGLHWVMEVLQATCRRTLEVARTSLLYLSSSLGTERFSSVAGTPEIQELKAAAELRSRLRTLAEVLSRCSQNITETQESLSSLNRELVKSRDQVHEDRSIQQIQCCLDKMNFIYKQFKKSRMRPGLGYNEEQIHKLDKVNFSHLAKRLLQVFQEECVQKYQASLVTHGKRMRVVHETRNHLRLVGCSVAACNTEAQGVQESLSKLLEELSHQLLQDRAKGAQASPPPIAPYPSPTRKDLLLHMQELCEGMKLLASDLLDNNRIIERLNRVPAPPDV
# [11] = molecular target: T4, Inhibitor of nuclear factor kappa-B kinase subunit epsilon (Homo sapiens); settings: at 1 µM
# [12] = molecular target: T5, Serine/threonine-protein kinase Nek1 (Homo sapiens) (UniProt Q96PY6); settings: at 0.1 µM
# T5 sequence (whole entry): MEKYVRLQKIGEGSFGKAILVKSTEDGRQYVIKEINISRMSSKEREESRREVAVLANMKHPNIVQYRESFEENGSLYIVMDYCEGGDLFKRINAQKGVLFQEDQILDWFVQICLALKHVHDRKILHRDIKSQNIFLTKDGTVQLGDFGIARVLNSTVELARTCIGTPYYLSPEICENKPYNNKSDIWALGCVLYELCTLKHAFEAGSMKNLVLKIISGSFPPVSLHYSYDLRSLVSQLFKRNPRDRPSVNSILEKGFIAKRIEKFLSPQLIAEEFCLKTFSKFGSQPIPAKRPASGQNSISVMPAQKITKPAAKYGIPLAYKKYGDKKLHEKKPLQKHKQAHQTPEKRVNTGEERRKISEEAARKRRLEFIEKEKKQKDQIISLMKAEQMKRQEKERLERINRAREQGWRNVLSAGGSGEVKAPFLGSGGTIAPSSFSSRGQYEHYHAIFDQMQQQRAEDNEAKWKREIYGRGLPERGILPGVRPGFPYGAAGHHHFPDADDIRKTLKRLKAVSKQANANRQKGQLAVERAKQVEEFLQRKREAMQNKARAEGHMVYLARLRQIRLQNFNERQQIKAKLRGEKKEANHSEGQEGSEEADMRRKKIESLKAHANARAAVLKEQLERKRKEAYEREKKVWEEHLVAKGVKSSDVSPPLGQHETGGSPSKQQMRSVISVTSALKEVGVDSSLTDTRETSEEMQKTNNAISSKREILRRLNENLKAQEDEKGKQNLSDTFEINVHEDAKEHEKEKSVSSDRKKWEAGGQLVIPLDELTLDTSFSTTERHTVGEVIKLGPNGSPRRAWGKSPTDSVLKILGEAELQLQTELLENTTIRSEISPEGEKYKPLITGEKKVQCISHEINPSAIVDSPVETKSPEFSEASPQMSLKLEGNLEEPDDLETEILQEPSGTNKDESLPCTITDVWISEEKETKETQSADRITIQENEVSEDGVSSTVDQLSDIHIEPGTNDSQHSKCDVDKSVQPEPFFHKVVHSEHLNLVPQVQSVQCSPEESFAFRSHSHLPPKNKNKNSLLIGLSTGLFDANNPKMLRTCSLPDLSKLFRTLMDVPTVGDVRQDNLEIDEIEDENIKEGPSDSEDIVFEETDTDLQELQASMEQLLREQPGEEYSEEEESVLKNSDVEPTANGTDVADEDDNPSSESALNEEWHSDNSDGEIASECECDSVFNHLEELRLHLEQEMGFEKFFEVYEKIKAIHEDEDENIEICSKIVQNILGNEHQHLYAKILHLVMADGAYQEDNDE
# [13] = molecular target: T5, Serine/threonine-protein kinase Nek1 (Homo sapiens); settings: at 1 µM
# [14] = molecular target: T6, Serine/threonine-protein kinase Nek2 (Homo sapiens) (UniProt P51955); settings: at 0.1 µM
# T6 sequence (whole entry): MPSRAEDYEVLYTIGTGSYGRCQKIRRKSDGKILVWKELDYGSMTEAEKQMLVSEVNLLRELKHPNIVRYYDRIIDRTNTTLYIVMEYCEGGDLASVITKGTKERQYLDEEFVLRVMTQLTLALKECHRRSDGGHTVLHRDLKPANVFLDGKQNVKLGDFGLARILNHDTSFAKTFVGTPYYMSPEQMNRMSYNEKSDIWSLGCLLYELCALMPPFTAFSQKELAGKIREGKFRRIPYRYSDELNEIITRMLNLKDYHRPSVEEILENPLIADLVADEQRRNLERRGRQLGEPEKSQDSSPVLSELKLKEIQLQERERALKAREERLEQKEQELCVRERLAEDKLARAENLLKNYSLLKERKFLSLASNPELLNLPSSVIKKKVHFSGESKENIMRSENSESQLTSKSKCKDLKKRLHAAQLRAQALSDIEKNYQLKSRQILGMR
# [15] = molecular target: T6, Serine/threonine-protein kinase Nek2 (Homo sapiens); settings: at 1 µM
# [16] = molecular target: Serine/threonine-protein kinase Nek6 (Homo sapiens) (UniProt Q9HC98); settings: at 0.1 µM
# Serine/threonine-protein kinase Nek6 (Homo sapiens), sequence (Q9HC98 whole entry): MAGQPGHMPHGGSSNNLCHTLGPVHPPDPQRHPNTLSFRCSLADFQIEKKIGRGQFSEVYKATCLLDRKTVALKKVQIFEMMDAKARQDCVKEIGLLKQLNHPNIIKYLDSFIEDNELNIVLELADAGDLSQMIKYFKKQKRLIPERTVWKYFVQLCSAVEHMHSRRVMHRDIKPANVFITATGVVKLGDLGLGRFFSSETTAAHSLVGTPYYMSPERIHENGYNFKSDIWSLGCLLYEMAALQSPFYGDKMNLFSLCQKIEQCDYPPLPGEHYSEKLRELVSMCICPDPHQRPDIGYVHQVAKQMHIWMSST
# [17] = molecular target: Serine/threonine-protein kinase Nek6 (Homo sapiens) (UniProt Q9HC98); settings: at 1 µM
# [18] = molecular target: Serine/threonine-protein kinase Nek7 (Homo sapiens) (UniProt Q8TDX7); settings: at 0.1 µM
# Serine/threonine-protein kinase Nek7 (Homo sapiens), sequence (Q8TDX7 whole entry, looked up): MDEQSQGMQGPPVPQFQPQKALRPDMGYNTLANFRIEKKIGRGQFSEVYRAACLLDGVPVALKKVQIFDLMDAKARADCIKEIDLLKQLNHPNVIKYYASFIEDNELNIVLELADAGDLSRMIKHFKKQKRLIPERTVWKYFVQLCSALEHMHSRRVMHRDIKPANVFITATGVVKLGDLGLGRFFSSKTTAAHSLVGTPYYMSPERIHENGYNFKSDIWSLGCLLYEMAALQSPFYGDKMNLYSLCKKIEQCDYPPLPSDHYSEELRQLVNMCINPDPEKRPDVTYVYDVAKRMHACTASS
# [19] = molecular target: Serine/threonine-protein kinase Nek7 (Homo sapiens) (UniProt Q8TDX7); settings: at 1 µM
# [20] = molecular target: T7, Serine/threonine-protein kinase Nek9 (Homo sapiens) (UniProt Q8TD19); settings: at 0.1 µM;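 further: reported value is the mean percent inhibition of NEK9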
# T7 sequence (whole entry): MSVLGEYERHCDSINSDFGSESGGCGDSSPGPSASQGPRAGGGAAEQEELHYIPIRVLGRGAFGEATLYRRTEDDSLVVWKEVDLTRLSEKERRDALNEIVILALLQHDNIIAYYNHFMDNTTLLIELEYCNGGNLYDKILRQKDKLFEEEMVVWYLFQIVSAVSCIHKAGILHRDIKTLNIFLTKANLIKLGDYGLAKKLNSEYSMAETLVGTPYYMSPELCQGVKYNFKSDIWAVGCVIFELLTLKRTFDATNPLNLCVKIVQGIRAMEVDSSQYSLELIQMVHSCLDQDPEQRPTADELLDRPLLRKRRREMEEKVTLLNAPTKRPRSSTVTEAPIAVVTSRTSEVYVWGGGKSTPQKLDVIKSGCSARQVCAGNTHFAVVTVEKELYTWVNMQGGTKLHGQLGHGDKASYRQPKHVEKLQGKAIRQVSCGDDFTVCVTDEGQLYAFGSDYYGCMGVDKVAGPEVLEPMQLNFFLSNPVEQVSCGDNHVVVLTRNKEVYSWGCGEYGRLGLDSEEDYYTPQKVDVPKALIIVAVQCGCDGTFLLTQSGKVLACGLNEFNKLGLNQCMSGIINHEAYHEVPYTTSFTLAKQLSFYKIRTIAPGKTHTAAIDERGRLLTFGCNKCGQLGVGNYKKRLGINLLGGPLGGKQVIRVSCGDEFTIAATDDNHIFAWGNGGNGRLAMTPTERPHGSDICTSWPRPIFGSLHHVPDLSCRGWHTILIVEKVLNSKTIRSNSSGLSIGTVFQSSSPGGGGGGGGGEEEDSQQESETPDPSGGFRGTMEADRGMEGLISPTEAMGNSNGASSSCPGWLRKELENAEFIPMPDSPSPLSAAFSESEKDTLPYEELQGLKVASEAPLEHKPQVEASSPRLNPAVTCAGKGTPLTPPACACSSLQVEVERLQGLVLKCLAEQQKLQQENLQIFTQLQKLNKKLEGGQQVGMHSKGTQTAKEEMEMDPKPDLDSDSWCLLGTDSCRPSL
# Sphingosine kinase 1 (Homo sapiens), sequence (Q9NYA1 whole entry): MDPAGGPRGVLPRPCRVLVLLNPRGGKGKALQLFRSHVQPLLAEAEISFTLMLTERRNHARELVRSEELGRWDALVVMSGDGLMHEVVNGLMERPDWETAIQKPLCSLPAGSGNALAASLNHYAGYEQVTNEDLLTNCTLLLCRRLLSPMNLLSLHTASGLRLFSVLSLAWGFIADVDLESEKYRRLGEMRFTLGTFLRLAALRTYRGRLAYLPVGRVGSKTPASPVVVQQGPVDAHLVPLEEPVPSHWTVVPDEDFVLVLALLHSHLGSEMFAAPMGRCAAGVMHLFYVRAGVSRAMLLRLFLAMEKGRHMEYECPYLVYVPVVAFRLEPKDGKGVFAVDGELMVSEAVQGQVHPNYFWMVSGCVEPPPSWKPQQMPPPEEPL
compound,measurement,setting,value
COc1cc2ncn(-c3cc(OCc4cccs4)c(C(N)=O)s3)c2cc1OC,inhibition,[1],-0.69%
same,inhibition,[2],0.11%
same,inhibition,[3],-0.11%
same,inhibition,[4],5.63%
same,inhibition,[5],20.8%
same,inhibition,[6],3.56%
same,inhibition,[7],4.87%
same,inhibition,[8],3.09%
same,inhibition,[9],6.07%
same,inhibition,[10],7.67%
same,inhibition,[11],7.71%
same,inhibition,[12],3.32%
same,inhibition,[13],7.88%
same,inhibition,[14],4.6%
same,inhibition,[15],15.3%
same,inhibition,[16],3.67%
same,inhibition,[17],6.02%
same,inhibition,[18],1.64%
same,inhibition,[19],2.38%
same,inhibition,[20],5.68%
